# Test results reported in the supplement of paper PMC8728848.
# The full list was thinned out, with the strongest signals kept by preference.
# Columns and labels:
# Test in all cases: glycan array binding signal (z-score within array); higher = stronger binding
# Conditions in all cases: glycan notation: IUPAC condensed, linker removed
# [1] = target: Fuc(a1-2)Gal(b1-3)[Fuc(a1-4)]GlcNAc(b1-3)[Fuc(a1-3)[Gal(b1-4)]GlcNAc(b1-6)]Gal(b1-4)Glc
# Procedure, shortened: (§1)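 Columns mapping to the same glycan were averaged after glycan names were converted to IUPAC-condensed notation. The data come from 3228 arrays in the Consortium for Functional Glycomics database, limited to those with an available protein sequence. Binding is reported as a within-array Z-score averaged across arrays of one protein sequence and across linkers.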
# [2] = target: Fuc(a1-2)Gal(b1-4)Fuc(a1-3)]GlcNAc(b1-2)Man(a1-3)[Fuc(a1-2)Gal(b1-4)[Fuc(a1-3)]GlcNAc(b1-2)Man(a1-6)]Man(b1-4)GlcNAc(b1-4)GlcNAc
# Procedure, shortened: as §1
# [3] = target: Fuc(a1-2)Gal(b1-4)[Fuc(a1-3)]GlcNAc(b1-3)Gal(b1-4)[Fuc(a1-3)]GlcNAc
# Procedure, shortened: as §1
# Fuc(a1-2)Gal6S(b1-4)Glc = target: Fuc(a1-2)Gal6S(b1-4)Glc
# Procedure, shortened: as §1
# [4] = target: Fuc(a1-2)[Gal(a1-3)]Gal(b1-3)GlcNAc(b1-2)Man(a1-3)[Fuc(a1-2)[Gal(a1-3)]Gal(b1-3)GlcNAc(b1-2)Man(a1-6)]Man(b1-4)GlcNAc(b1-4)GlcNAc
# Procedure, shortened: as §1
# [5] = target: Fuc(a1-2)[Gal(a1-3)]Gal(b1-4)Glc
# Procedure, shortened: as §1
# [6] = target: Fuc(a1-2)[Gal(a1-3)]Gal(b1-4)GlcNAc(b1-2)Man(a1-3)[Fuc(a1-2)[Gal(a1-3)]Gal(b1-4)GlcNAc(b1-2)Man(a1-6)]Man(b1-4)GlcNAc(b1-4)GlcNAc
# Procedure, shortened: as §1
# [7] = target: Fuc(a1-2)[GalNAc(a1-3)]Gal(b1-4)[Fuc(a1-3)]GlcNAc
# Procedure, shortened: as §1
# [8] = target: Fuc(a1-3)[Gal(b1-4)]GlcNAc(b1-3)Gal(b1-3)[Fuc(a1-4)]GlcNAc
# Procedure, shortened: as §1
# [9] = target: Fuc(a1-3)[Gal(b1-4)]GlcNAc(b1-3)GalNAc
# Procedure, shortened: as §1
# [10] = target: Fuc(a1-3)[Gal(b1-4)]GlcNAc6S
# Procedure, shortened: as §1
# Fuc(a1-4)GlcNAc = target: Fuc(a1-4)GlcNAc
# Procedure, shortened: as §1
# Fuc(b1-3)GlcNAc = target: Fuc(b1-3)GlcNAc
# Procedure, shortened: as §1
# [11] = target: Gal(a1-4)Gal(b1-3)GlcNAc(b1-2)Man(a1-3)[Gal(a1-4)Gal(b1-3)GlcNAc(b1-2)Man(a1-6)]Man(b1-4)GlcNAc(b1-4)GlcNAc
# Procedure, shortened: as §1
# Gal(b1-2)Gal = target: Gal(b1-2)Gal
# Procedure, shortened: as §1
# [12] = target: Gal(b1-3)GalNAc(a1-3)[Fuc(a1-2)]Gal(b1-4)GlcNAc
# Procedure, shortened: as §1
# [13] = target: Gal(b1-3)GlcNAc(b1-3)Gal(b1-4)Glc
# Procedure, shortened: as §1
# [14] = target: Gal(b1-3)[Fuc(a1-4)]GlcNAc(b1-3)Gal(b1-3)[Fuc(a1-4)]GlcNAc
# Procedure, shortened: as §1
# [15] = target: Gal(b1-3)[Fuc(a1-4)]GlcNAc(b1-6)GalNAc
# Procedure, shortened: as §1
# [16] = target: Gal(b1-4)GlcNAc(b1-2)Man(a1-6)[Man(a1-3)]Man(b1-4)GlcNAc(b1-4)GlcNAc
# Procedure, shortened: as §1
# [17] = target: Gal(b1-4)GlcNAc(b1-3)Gal(b1-4)GlcNAc
# Procedure, shortened: as §1
# [18] = target: Gal(b1-4)GlcNAc(b1-3)Gal(b1-4)GlcNAc(b1-2)Man(a1-3)[Gal(b1-4)GlcNAc(b1-3)Gal(b1-4)GlcNAc(b1-2)Man(a1-6)]Man(b1-4)GlcNAc(b1-4)GlcNAc
# Procedure, shortened: as §1
# [19] = target: Gal(b1-4)GlcNAc(b1-3)Gal(b1-4)GlcNAc(b1-3)Gal(b1-4)GlcNAc(b1-3)Gal(b1-4)GlcNAc(b1-3)Gal(b1-4)GlcNAc(b1-2)[Gal(b1-4)GlcNAc(b1-3)Gal(b1-4)GlcNAc(b1-3)Gal(b1-4)GlcNAc(b1-3)Gal(b1-4)GlcNAc(b1-3)Gal(b1-4)GlcNAc(b1-6)]Man(a1-6)[Gal(b1-4)GlcNAc(b1-3)Gal(b1-4)GlcNAc(b1-3)Gal(b1-4)GlcNAc(b1-3)Gal(b1-4)GlcNAc(b1-3)Gal(b1-4)GlcNAc(b1-2)Man(a1-3)]Man(b1-4)GlcNAc(b1-4)[Fuc(a1-6)]GlcNAc
# Procedure, shortened: as §1
# [20] = target: Gal(b1-4)GlcNAc(b1-3)[GlcNAc(b1-6)]Gal(b1-4)GlcNAc
# Procedure, shortened: as §1
# [21] = target: Gal(b1-4)GlcNAc(b1-6)[Gal(b1-4)GlcNAc(b1-3)]GalNAc
# Procedure, shortened: as §1
# [22] = target: Gal3S(b1-3)[Fuc(a1-4)]GlcNAc
# Procedure, shortened: as §1
# GalNAc(a1-3)GalNAc = target: GalNAc(a1-3)GalNAc
# Procedure, shortened: as §1
# GalNAc(b1-3)GalNAc = target: GalNAc(b1-3)GalNAc
# Procedure, shortened: as §1
# GalNAc(b1-4)Gal(b1-4)Glc = target: GalNAc(b1-4)Gal(b1-4)Glc
# Procedure, shortened: as §1
# GalNAc(b1-4)GlcNAc = target: GalNAc(b1-4)GlcNAc
# Procedure, shortened: as §1
binder,measurement,setting,value
"XTP3-B-MRH2 (Homo sapiens), Q96DZ1 (protein) EFLSGSYCFRGGVGWWKYEFCYGKHVHQYHEDKDSGKTSVVVGTWNQEEHIEWAKKNTARAYHLQDDGTQTVRMVSHFYGNGDICDITDKPRQVTVKLKCKESDSPHAVTVYMLEPHSCQYILGVESPVICKILDTA",glycan array binding signal (z-score),[1],2.32
same,glycan array binding signal (z-score),[2],2.2
same,glycan array binding signal (z-score),[3],-0.464
same,glycan array binding signal (z-score),Fuc(a1-2)Gal6S(b1-4)Glc,0.258
same,glycan array binding signal (z-score),[4],2.72
same,glycan array binding signal (z-score),[5],1.19
same,glycan array binding signal (z-score),[6],2.95
same,glycan array binding signal (z-score),[7],-0.177
same,glycan array binding signal (z-score),[8],-2.1
same,glycan array binding signal (z-score),[9],-0.079
same,glycan array binding signal (z-score),[10],-0.412
same,glycan array binding signal (z-score),Fuc(a1-4)GlcNAc,2.2
same,glycan array binding signal (z-score),Fuc(b1-3)GlcNAc,-0.321
same,glycan array binding signal (z-score),[11],0.355
same,glycan array binding signal (z-score),Gal(b1-2)Gal,-0.575
same,glycan array binding signal (z-score),[12],0.353
same,glycan array binding signal (z-score),[13],0.052
same,glycan array binding signal (z-score),[14],3.38
same,glycan array binding signal (z-score),[15],-0.084
same,glycan array binding signal (z-score),[16],2.47
same,glycan array binding signal (z-score),[17],0.386
same,glycan array binding signal (z-score),[18],3.21
same,glycan array binding signal (z-score),[19],-0.908
same,glycan array binding signal (z-score),[20],0.199
same,glycan array binding signal (z-score),[21],0.934
same,glycan array binding signal (z-score),[22],0.892
same,glycan array binding signal (z-score),GalNAc(a1-3)GalNAc,5.08
same,glycan array binding signal (z-score),GalNAc(b1-3)GalNAc,-1.03
same,glycan array binding signal (z-score),GalNAc(b1-4)Gal(b1-4)Glc,-0.842
same,glycan array binding signal (z-score),GalNAc(b1-4)GlcNAc,2.09
